For part of these data: Results with a measured potency or affinity are listed apart. Activity calls are given as the source filed them. How the calls were made is not given here.
Wherever efficacy is given: 0% is about no effect.

A short description of one assay: qHTS profiling of the MIPE4 collection as inhibitors of Plasmodium falciparum (3D7) proliferation (AID 743344).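 Further: scaled between DMSO vehicle wells and 0.29 µM artemisinin as full inhibition.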 Conditions: P. falciparum 3D7 in erythrocytes, SYBR Green DNA fluorescence, 72 h; at 28.5 µM unless noted. In a few lines:
(§1)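 Parasite DNA was quantified by SYBR Green I fluorescence (ex 485, em 535 nm) after overnight lysis in saponin/Triton buffer at room temperature. Cultures at 0.3% parasitemia and 2.5% hematocrit were first exposed to compound for 72 h at 37 C; signals were normalised to artemisinin (0.29 uM) and vehicle wells.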
(In general: qHTS replaces the single test concentration by a dilution series.)
As to `O=C1CC[C@@]2(O)[C@H]3Cc4ccc(O)c5c4[C@@]2(CCN3CC2CC2)[C@H]1O5`, the parasite growth, % of DMSO control was 94.1%.
Same read-out and setting: in the case of `O=NN(CCCl)C(=O)NCCCl` it was 95.8%; in that of `O=NN(CCCl)C(=O)NC1CCCCC1`, 91.7%; in that of `CCN(C)C(=O)Oc1cccc([C@H](C)N(C)C)c1`, 92%.
Same read-out and setting: in the case of `OC(Cn1cncn1)(Cn1cncn1)c1ccc(F)cc1F` it was 95.6%; in that of `O=C(OC1C[C@H]2CC[C@@H](C1)[N+]21CCCC1)C(O)(c1ccccc1)c1ccccc1` (stereo partly drawn), 32.2%.

A short description of another assay: qHTS profiling of the MIPE4 collection as inhibitors of Plasmodium falciparum (DD2) proliferation (AID 743345). Conditions: P. falciparum Dd2 in erythrocytes, SYBR Green DNA, 72 h; at 28.5 µM unless noted. In a few lines:
as §1
Consider `O=C1CC[C@@]2(O)[C@H]3Cc4ccc(O)c5c4[C@@]2(CCN3CC2CC2)[C@H]1O5`, for which the parasite growth remaining, % of DMSO control (lower = more inhibition) came out at 113%.
Still for that read-out and setting: in the case of `O=NN(CCCl)C(=O)NCCCl` it was 102%; in that of `O=NN(CCCl)C(=O)NC1CCCCC1`, 101%.
The same measure, in the same setting: in the case of `O=C(OC1C[C@H]2CC[C@@H](C1)[N+]21CCCC1)C(O)(c1ccccc1)c1ccccc1` (stereo partly drawn) it was 48.3%.

Assay in the next assay: not given
Conditions: Ebola virus entry assay, green fluorescence channel.
With `CC1(C)S[C@@H]2[C@H](NC(=O)Cc3ccccc3)C(=O)N2[C@H]1C(=O)O` (tested in a mixture with another compound), the efficacy was -23.1% (inactive).
In the case of `C[n+]1ccccc1/C=N/O`, the efficacy was -22% (inactive).
Same read-out and setting: in the case of `CN(CCOc1ccc(NS(C)(=O)=O)cc1)CCc1ccc(NS(C)(=O)=O)cc1` it was 20.2% (inactive); in that of `CC(=O)CCCCn1c(=O)c2c(ncn2C)n(C)c1=O`, -14.2% (inactive); in that of `Cc1cn([C@H]2C=C[C@@H](CO)O2)c(=O)[nH]c1=O`, 10.9% (inactive).
Take `CCCCCOC(=O)Nc1nc(=O)n([C@@H]2O[C@H](C)[C@@H](O)[C@H]2O)cc1F`: the efficacy is 20.9% (inactive).
The same measure, in the same setting: in the case of `COc1ccc(-c2cc(=S)ss2)cc1` it was -17.7% (inactive); in that of `CC(C)NCC(O)c1ccc(O)c(O)c1` (stereo not drawn), -9.56% (inactive).
As to `CC1(C)O[C@@H]2[C@@H](CO[C@@]3(COS(N)(=O)=O)OC(C)(C)O[C@@H]23)O1`, the efficacy is -13.6% (inactive).
On the same count and under the same terms, in the case of `CN(C)c1nc(N(C)C)nc(N(C)C)n1` it was 14.8% (inactive); in that of `C[C@H]1O[C@H](O[C@H]2[C@H](O)[C@@H](O)[C@@H](O[C@H]3[C@H](O)[C@@H](O)[C@H](O)O[C@@H]3CO)O[C@@H]2CO)[C@H](O)[C@@H](O)[C@@H]1N[C@H]1C=C(CO)[C@@H](O)[C@H](O)[C@H]1O`, 9.72% (inactive).
On the same count and under the same terms, in the case of `N[C@@H](Cc1cc(I)c(Oc2cc(I)c(O)c(I)c2)c(I)c1)C(=O)O` it was -10% (inactive); in that of `CC(=O)O[C@]1(C(C)=O)CC[C@H]2[C@@H]3C=C(C)C4=CC(=O)CC[C@]4(C)[C@H]3CC[C@@]21C`, 20% (inactive).
Still for that read-out and setting: in the case of `COc1nc(N)nc2c1ncn2[C@@H]1O[C@H](CO)[C@@H](O)[C@@H]1O` it was -33.2% (inactive); in that of `CCOc1ccc2ccccc2c1C(=O)N[C@@H]1C(=O)N2[C@@H]1SC(C)(C)[C@@H]2C(=O)O`, 20.5% (inactive).
For `O=c1n(CCCN2CCN(c3cccc(Cl)c3)CC2)nc2ccccn12`, the efficacy was 33.5% (inactive).
For the compound `CC(=O)N(O)CCCCCNC(=O)CCC(=O)N(O)CCCCCNC(=O)CCC(=O)N(O)CCCCCN`, the efficacy is -19.8% (inactive).
Still for that read-out and setting: in the case of `CN(C)CCc1c[nH]c2ccc(CS(=O)(=O)N3CCCC3)cc12` it was -14.5% (inactive); in that of `Nc1nc(=S)c2[nH]cnc2[nH]1`, -27.5% (inactive); in that of `NC(=O)NO`, 10% (inactive).
On the same count and under the same terms, in the case of `O=C1CC[C@@]2(O)[C@H]3Cc4ccc(O)c5c4[C@@]2(CCN3CC2CC2)[C@H]1O5` it was -27.7% (inactive).
Still for that read-out and setting: in the case of `CC(C)(O)c1ccccc1CC[C@@H](SCC1(CC(=O)O)CC1)c1cccc(/C=C/c2ccc3ccc(Cl)cc3n2)c1` it was 12.9% (inactive); in that of `COc1c(C)c2c(c(O)c1C/C=C(\C)CCC(=O)O)C(=O)OC2`, 11.2% (inactive).
Turning to `Cc1ccc(C(=O)c2cc(O)c(O)c([N+](=O)[O-])c2)cc1`, the efficacy is 31.1% (inactive).
The same measure, in the same setting: in the case of `NS(=O)(=O)Cc1noc2ccccc12` it was -13.2% (inactive); in that of `COC(c1ccccc1)(c1ccccc1)[C@H](Oc1nc(C)cc(C)n1)C(=O)O`, -17.9% (inactive); in that of `Nc1ncn([C@@H]2O[C@H](CO)[C@@H](O)[C@H]2O)c(=O)n1`, -20.9% (inactive).
Same read-out and setting: in the case of `COc1cc2c(cc1OC)[C@@H]1CC(=O)[C@@H](CC(C)C)CN1CC2` it was 24.3% (inactive); in that of `Cc1cc(C)cc(OCC2CNC(=O)O2)c1` (stereo not drawn), -18.5% (inactive); in that of `O=NN(CCCl)C(=O)NCCCl`, -15% (inactive).
Still for that read-out and setting: in the case of `CCCN(CCC)S(=O)(=O)c1ccc(C(=O)O)cc1` it was -17.8% (inactive); in that of `O=NN(CCCl)C(=O)NC1CCCCC1`, -12.9% (inactive).
`CCN(C)C(=O)Oc1cccc([C@H](C)N(C)C)c1`: the efficacy is 11.7% (inactive).
On the same count and under the same terms, in the case of `OC(Cn1cncn1)(Cn1cncn1)c1ccc(F)cc1F` it was -11.5% (inactive); in that of `CNS(=O)(=O)CCc1ccc2[nH]cc(C3CCN(C)CC3)c2c1`, -15% (inactive).
Consider `C=C(c1ccc(C(=O)O)cc1)c1cc2c(cc1C)C(C)(C)CCC2(C)C`, for which the efficacy was 22.5% (inactive).
Still for that read-out and setting: in the case of `CCCN[C@H]1CCc2nc(N)sc2C1` it was -13.1% (inactive).
The same measure, in the same setting: in the case of `O=C(OC1C[C@H]2CC[C@@H](C1)[N+]21CCCC1)C(O)(c1ccccc1)c1ccccc1` (stereo partly drawn) it was 12.9% (inactive).

(Values after PubChem BioAssay (NCATS).)
